{
  "source": "PubChem BioAssay (NCI)",
  "test_in_all_cases": "NCI-60 one-dose screen, 48 h (100 = growth as untreated, 0 = no growth, -100 = all killed)",
  "key": {"NCI-H23 lung": {"system": "NCI-H23 lung"}, "NCI-H226 lung": {"system": "NCI-H226 lung"}, "NCI-H322M lung": {"system": "NCI-H322M lung"}, "HOP-62 NSCLC": {"system": "HOP-62 NSCLC"}, "NCI-H460 lung": {"system": "NCI-H460 lung"}, "HOP-92 NSCLC": {"system": "HOP-92 NSCLC"}, "NCI-H522 lung": {"system": "NCI-H522 lung"}, "A549/ATCC NSCLC": {"system": "A549/ATCC NSCLC"}, "786-0 renal": {"system": "786-0 renal"}, "COLO 205 colon": {"system": "COLO 205 colon", "conditions": "10 µM unless noted"}},
  "note": "Several values for one entry are separate records, joined by “and”; a condition that tells them apart may be missing. Equal entries are not always repeated. This is part of a sample that, as a whole, favours compounds with a hit. Of some 83,000 tested, about 20% had one in any assay.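 Treatment: one concentration, 48 hours, 96-well format. Scoring: percent growth, with anything below 10 considered active.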 More than one record can exist for a structure, and the calls need not agree. Activity calls are given as the source filed them.",
  "data": [
    {"smiles": "Nc1cc(-c2cccc(OC(F)(F)F)c2)nc2ccc(N3CCCC3)cc12", "values": [
      {"measurement": "growth", "setting": "NCI-H23 lung; 10 µM unless noted", "result": "43.5% (inactive) and 40.1% (inactive) and 38.5% (inactive)"},
      {"measurement": "growth", "setting": "NCI-H226 lung; 10 µM unless noted", "result": "40.2% (inactive) and 48.3% (inactive) and 33.8% (inactive)"},
      {"measurement": "growth", "setting": "NCI-H322M lung; 10 µM unless noted", "result": "49.5% (inactive) and 51.3% (inactive) and 39% (inactive)"},
      {"measurement": "growth", "setting": "HOP-62 NSCLC; 10 µM unless noted", "result": "57.1% (inactive) and 66.1% (inactive) and 15.6% (inactive)"},
      {"measurement": "growth", "setting": "NCI-H460 lung; 10 µM unless noted", "result": "7.01% (active) and 7.24% (active) and 3.29% (active)"},
      {"measurement": "growth", "setting": "HOP-92 NSCLC; 10 µM unless noted", "result": "-0.264% (active) and 3.71% (active) and -3.62% (active)"},
      {"measurement": "growth", "setting": "NCI-H522 lung; 10 µM unless noted", "result": "-13.4% (active) and 4.49% (active) and -38.1% (active)"},
      {"measurement": "growth", "setting": "A549/ATCC NSCLC; 10 µM unless noted", "result": "15.1% (inactive) and 18.4% (inactive) and 13.8% (inactive)"},
      {"measurement": "growth", "setting": "786-0 renal; 10 µM unless noted", "result": "9.51% (active) and 22.1% (inactive) and 16.1% (inactive)"},
      {"measurement": "growth", "setting": "COLO 205 colon", "result": "-58.4% (active) and -35.8% (active) and -80.6% (active)"}
    ]},
    {"smiles": "CCN1CCN(CCNc2nccc(-c3c(-c4cccc(O)c4)nc4sccn34)n2)S1(=O)=O", "values": [
      {"measurement": "growth", "setting": "NCI-H23 lung; 10 µM unless noted", "result": "87.1% (inactive) and 88.3% (inactive)"},
      {"measurement": "growth", "setting": "NCI-H226 lung; 10 µM unless noted", "result": "98.9% (inactive) and 99.1% (inactive)"},
      {"measurement": "growth", "setting": "NCI-H322M lung; 10 µM unless noted", "result": "66% (inactive) and 68.3% (inactive)"},
      {"measurement": "growth", "setting": "HOP-62 NSCLC; 10 µM unless noted", "result": "120% (inactive) and 92.2% (inactive)"},
      {"measurement": "growth", "setting": "NCI-H460 lung; 10 µM unless noted", "result": "52.7% (inactive) and 47.9% (inactive)"},
      {"measurement": "growth", "setting": "HOP-92 NSCLC; 10 µM unless noted", "result": "32.2% (inactive)"},
      {"measurement": "growth", "setting": "NCI-H522 lung; 10 µM unless noted", "result": "67% (inactive) and 63.1% (inactive)"},
      {"measurement": "growth", "setting": "A549/ATCC NSCLC; 10 µM unless noted", "result": "86% (inactive) and 70.1% (inactive)"},
      {"measurement": "growth", "setting": "786-0 renal; 10 µM unless noted", "result": "94.2% (inactive) and 64.3% (inactive)"},
      {"measurement": "growth", "setting": "COLO 205 colon", "result": "24.5% (inactive) and 28.1% (inactive)"}
    ]},
    {"smiles": "c1ccc2cc(C[n+]3ccn(Cc4ccc5ccccc5n4)c3)ccc2c1", "values": [
      {"measurement": "growth", "setting": "NCI-H23 lung; 10 µM unless noted", "result": "-4.2% (active) and 29.2% (inactive)"},
      {"measurement": "growth", "setting": "NCI-H226 lung; 10 µM unless noted", "result": "19.6% (inactive) and 46.4% (inactive)"},
      {"measurement": "growth", "setting": "NCI-H322M lung; 10 µM unless noted", "result": "34.8% (inactive) and 75% (inactive)"},
      {"measurement": "growth", "setting": "HOP-62 NSCLC; 10 µM unless noted", "result": "1.85% (active) and 44.3% (inactive)"},
      {"measurement": "growth", "setting": "NCI-H460 lung; 10 µM unless noted", "result": "11.1% (inactive) and 35.8% (inactive)"},
      {"measurement": "growth", "setting": "HOP-92 NSCLC; 10 µM unless noted", "result": "-20.1% (active) and -5.22% (active)"},
      {"measurement": "growth", "setting": "NCI-H522 lung; 10 µM unless noted", "result": "-27.4% (active) and 6.58% (active)"},
      {"measurement": "growth", "setting": "A549/ATCC NSCLC; 10 µM unless noted", "result": "37.3% (inactive) and 59.3% (inactive)"},
      {"measurement": "growth", "setting": "786-0 renal; 10 µM unless noted", "result": "30.9% (inactive) and 76.1% (inactive)"},
      {"measurement": "growth", "setting": "COLO 205 colon", "result": "-38.3% (active) and -35.3% (active)"}
    ]},
    {"smiles": "Cc1[nH]c(-c2nc3ccccc3[nH]2)c(C)c1C(=O)NC(C)C1CCCCC1", "note": "(centres undefined)", "values": [
      {"measurement": "growth", "setting": "NCI-H23 lung; 10 µM", "result": "87.1% (inactive)"},
      {"measurement": "growth", "setting": "NCI-H23 lung; 100 µM", "result": "-84.8% (active)"},
      {"measurement": "growth", "setting": "NCI-H226 lung; 10 µM", "result": "81.1% (inactive)"},
      {"measurement": "growth", "setting": "NCI-H226 lung; 100 µM", "result": "-53% (active)"},
      {"measurement": "growth", "setting": "NCI-H322M lung; 10 µM", "result": "89.1% (inactive)"},
      {"measurement": "growth", "setting": "NCI-H322M lung; 100 µM", "result": "-96.3% (active)"},
      {"measurement": "growth", "setting": "HOP-62 NSCLC; 10 µM", "result": "95.5% (inactive)"},
      {"measurement": "growth", "setting": "HOP-62 NSCLC; 100 µM", "result": "-54.4% (active)"},
      {"measurement": "growth", "setting": "NCI-H460 lung; 10 µM", "result": "98.1% (inactive)"},
      {"measurement": "growth", "setting": "NCI-H460 lung; 100 µM", "result": "-72% (active)"},
      {"measurement": "growth", "setting": "HOP-92 NSCLC; 10 µM", "result": "78.7% (inactive)"},
      {"measurement": "growth", "setting": "HOP-92 NSCLC; 100 µM", "result": "-50.9% (active)"},
      {"measurement": "growth", "setting": "NCI-H522 lung; 10 µM", "result": "80.9% (inactive)"},
      {"measurement": "growth", "setting": "NCI-H522 lung; 100 µM", "result": "-36.1% (active)"},
      {"measurement": "growth", "setting": "A549/ATCC NSCLC; 10 µM", "result": "90.5% (inactive)"},
      {"measurement": "growth", "setting": "A549/ATCC NSCLC; 100 µM", "result": "-40.2% (active)"},
      {"measurement": "growth", "setting": "786-0 renal; 10 µM", "result": "95.2% (inactive)"},
      {"measurement": "growth", "setting": "786-0 renal; 100 µM", "result": "-31.1% (active)"},
      {"measurement": "growth", "setting": "COLO 205 colon", "result": "-60.3% [100 µM] (active)"}
    ]},
    {"smiles": "CCOc1ccc2cc(-c3nn(CC4CCNCC4)c4ncnc(N)c34)ccc2c1", "values": [
      {"measurement": "growth", "setting": "NCI-H23 lung; 10 µM unless noted", "result": "77.5% (inactive) and 55.6% (inactive)"},
      {"measurement": "growth", "setting": "NCI-H226 lung; 10 µM unless noted", "result": "67.5% (inactive) and 52.5% (inactive)"},
      {"measurement": "growth", "setting": "NCI-H322M lung; 10 µM unless noted", "result": "91.6% (inactive) and 75.4% (inactive)"},
      {"measurement": "growth", "setting": "HOP-62 NSCLC; 10 µM unless noted", "result": "83.2% (inactive) and 64.9% (inactive)"},
      {"measurement": "growth", "setting": "NCI-H460 lung; 10 µM unless noted", "result": "96.7% (inactive) and 49.7% (inactive)"},
      {"measurement": "growth", "setting": "HOP-92 NSCLC; 10 µM unless noted", "result": "72.5% (inactive) and 26.5% (inactive)"},
      {"measurement": "growth", "setting": "NCI-H522 lung; 10 µM unless noted", "result": "86.5% (inactive) and 81.4% (inactive)"},
      {"measurement": "growth", "setting": "A549/ATCC NSCLC; 10 µM unless noted", "result": "85% (inactive) and 59% (inactive)"},
      {"measurement": "growth", "setting": "786-0 renal; 10 µM unless noted", "result": "91.4% (inactive) and 36% (inactive)"},
      {"measurement": "growth", "setting": "COLO 205 colon", "result": "93% (inactive) and 15.3% (inactive)"}
    ]},
    {"smiles": "CC(=O)c1ccc2c(c1)N(CCCN1CCN(CCO)CC1)c1ccccc1S2", "values": [
      {"measurement": "growth", "setting": "NCI-H23 lung; 10 µM unless noted", "result": "98.1% (inactive) and 55.9% (inactive)"},
      {"measurement": "growth", "setting": "NCI-H226 lung; 10 µM unless noted", "result": "84.5% (inactive) and 68.2% (inactive)"},
      {"measurement": "growth", "setting": "NCI-H322M lung; 10 µM unless noted", "result": "98.8% (inactive) and 46.9% (inactive)"},
      {"measurement": "growth", "setting": "HOP-62 NSCLC; 10 µM unless noted", "result": "90.7% (inactive) and 43.1% (inactive)"},
      {"measurement": "growth", "setting": "NCI-H460 lung; 10 µM unless noted", "result": "101% (inactive) and -11.3% (active)"},
      {"measurement": "growth", "setting": "HOP-92 NSCLC; 10 µM unless noted", "result": "-3.7% (active)"},
      {"measurement": "growth", "setting": "NCI-H522 lung; 10 µM unless noted", "result": "67.3% (inactive) and 35.3% (inactive)"},
      {"measurement": "growth", "setting": "A549/ATCC NSCLC; 10 µM unless noted", "result": "45.5% (inactive)"},
      {"measurement": "growth", "setting": "786-0 renal; 10 µM unless noted", "result": "85.9% (inactive) and -18.4% (active)"},
      {"measurement": "growth", "setting": "COLO 205 colon", "result": "134% (inactive) and -82.8% (active)"}
    ]},
    {"smiles": "Cc1cc(N=Nc2ccc(C)c(N=Nc3cc(C)c(N)cc3N)c2)c(N)cc1N", "values": [
      {"measurement": "growth", "setting": "NCI-H23 lung; 10 µM unless noted", "result": "89.5% (inactive) and 78.4% (inactive)"},
      {"measurement": "growth", "setting": "NCI-H226 lung; 10 µM unless noted", "result": "87.5% (inactive) and 95.3% (inactive)"},
      {"measurement": "growth", "setting": "NCI-H322M lung; 10 µM unless noted", "result": "92% (inactive) and 91% (inactive)"},
      {"measurement": "growth", "setting": "HOP-62 NSCLC; 10 µM unless noted", "result": "60.6% (inactive) and 80.8% (inactive)"},
      {"measurement": "growth", "setting": "NCI-H460 lung; 10 µM unless noted", "result": "97.4% (inactive) and 93.2% (inactive)"},
      {"measurement": "growth", "setting": "HOP-92 NSCLC; 10 µM unless noted", "result": "66.2% (inactive)"},
      {"measurement": "growth", "setting": "NCI-H522 lung; 10 µM unless noted", "result": "89.9% (inactive) and 54.9% (inactive)"},
      {"measurement": "growth", "setting": "A549/ATCC NSCLC; 10 µM unless noted", "result": "95.2% (inactive) and 81% (inactive)"},
      {"measurement": "growth", "setting": "786-0 renal; 10 µM unless noted", "result": "94.5% (inactive) and 102% (inactive)"},
      {"measurement": "growth", "setting": "COLO 205 colon", "result": "92.5% (inactive) and 81.2% (inactive)"}
    ]}
  ]
}
